From PMC11006913 come the findings set out here.

Numbering of substitutions follows the chain as printed.

Common to all, as to experiment: PBM; 200 nM protein, PBS
Holding throughout (details): dsDNA, one strand shown

Assay [1] concerns the target T1, SIX6 (Homo sapiens, UniProt O95475 114-200, L167I).
T1 sequence: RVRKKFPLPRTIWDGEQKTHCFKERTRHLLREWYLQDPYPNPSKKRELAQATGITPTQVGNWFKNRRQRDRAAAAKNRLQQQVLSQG

Assay [2] has as its target T2, SIX6 (Homo sapiens, UniProt O95475 114-200, L167M).
T2 sequence: T1 sequence with I54M

Assay [3] deals with T3, SIX6 (Homo sapiens, UniProt O95475 114-200, L143I).
T3 sequence: T1 sequence with L30I, I54L

Assay [4] has as its target T4, SIX6 (Homo sapiens, UniProt O95475 114-200, T165I).
T4 sequence: T1 sequence with T52I, I54L

In assay [5] the target is T5, SIX6 (Homo sapiens, UniProt O95475 114-200, H141N).
T5 sequence: T1 sequence with H28N, I54L

In assay [6] the target is T6, SIX6 (Homo sapiens, UniProt O95475 114-200, L143M).
T6 sequence: T1 sequence with L30M, I54L

In assay [7] the target is T7, SIX6 (Homo sapiens, UniProt O95475 114-200, T165G).
T7 sequence: T1 sequence with T52G, I54L

Assay [8] has as its target T8, SIX6 (Homo sapiens, UniProt O95475 114-200, T139Q).
T8 sequence: T1 sequence with T26Q, I54L

In assay [9] the target is T9, SIX6 (Homo sapiens, UniProt O95475 114-200, T165A).
T9 sequence: T1 sequence with T52A, I54L

For assay [10], the target named is T10, SIX6 (Homo sapiens, UniProt O95475 114-200, L167V).
T10 sequence: T1 sequence with I54V

For assay [11], the target named is T11, SIX6 (Homo sapiens, UniProt O95475 114-200).
T11 sequence: T1 sequence with I54L

Assay [12] addresses T12, SIX6 (Homo sapiens, UniProt O95475 114-200, T165P).
T12 sequence: T1 sequence with T52P, I54L

The target of assay [13] is T13, SIX6 (Homo sapiens, UniProt O95475 114-200, L143V).
T13 sequence: T1 sequence with L30V, I54L

For the sequence GATATACA, the binding signal with SIX6 [1] was 11.1 upbm affinity estimate (log intensity, higher = more binding, comparable within an allelic series); with SIX6 [2] it was 10.9 upbm affinity estimate (log intensity, higher = more binding, comparable within an allelic series); in the assay with SIX6 [3], 10.4 upbm affinity estimate (log intensity, higher = more binding, comparable within an allelic series); with SIX6 [4] it was 10.9 upbm affinity estimate (log intensity, higher = more binding, comparable within an allelic series).
ATCCAATA: the binding signal is 10.4 upbm affinity estimate (log intensity, higher = more binding, comparable within an allelic series) with SIX6 [1]; 10.3 upbm affinity estimate (log intensity, higher = more binding, comparable within an allelic series) in the assay with SIX6 [5]; 10.2 upbm affinity estimate (log intensity, higher = more binding, comparable within an allelic series) with SIX6 [2]; 10.3 upbm affinity estimate (log intensity, higher = more binding, comparable within an allelic series) with SIX6 [6]; 10.4 upbm affinity estimate (log intensity, higher = more binding, comparable within an allelic series) with SIX6 [7]; 10.5 upbm affinity estimate (log intensity, higher = more binding, comparable within an allelic series) with SIX6 [8]. Further, the binding signal with SIX6 [9] is 10.4 upbm affinity estimate (log intensity, higher = more binding, comparable within an allelic series); with SIX6 [10], 10.2 upbm affinity estimate (log intensity, higher = more binding, comparable within an allelic series); with SIX6 [11], 10.3 upbm affinity estimate (log intensity, higher = more binding, comparable within an allelic series); with SIX6 [4] it was 10.2 upbm affinity estimate (log intensity, higher = more binding, comparable within an allelic series).
For GGTGTCAA, the binding signal was 10.4 upbm affinity estimate (log intensity, higher = more binding, comparable within an allelic series) in the assay with SIX6 [1]; 9.33 upbm affinity estimate (log intensity, higher = more binding, comparable within an allelic series) with SIX6 [12]; 9.85 upbm affinity estimate (log intensity, higher = more binding, comparable within an allelic series) in the assay with SIX6 [2]; 11.1 upbm affinity estimate (log intensity, higher = more binding, comparable within an allelic series) in the assay with SIX6 [7]; 11.1 upbm affinity estimate (log intensity, higher = more binding, comparable within an allelic series) in the assay with SIX6 [9].
For ACGGATAG, the binding signal with SIX6 [1] is 10.1 upbm affinity estimate (log intensity, higher = more binding, comparable within an allelic series); in the assay with SIX6 [13], 9.74 upbm affinity estimate (log intensity, higher = more binding, comparable within an allelic series); in the assay with SIX6 [5], 10 upbm affinity estimate (log intensity, higher = more binding, comparable within an allelic series); in the assay with SIX6 [12] it was 9.43 upbm affinity estimate (log intensity, higher = more binding, comparable within an allelic series); with SIX6 [3] it was 9.74 upbm affinity estimate (log intensity, higher = more binding, comparable within an allelic series); with SIX6 [7], 10 upbm affinity estimate (log intensity, higher = more binding, comparable within an allelic series). Also, the binding signal in the assay with SIX6 [11] is 10.2 upbm affinity estimate (log intensity, higher = more binding, comparable within an allelic series).
Regarding CTTGATAC, the binding signal with SIX6 [1] was 11.2 upbm affinity estimate (log intensity, higher = more binding, comparable within an allelic series); with SIX6 [5], 11.1 upbm affinity estimate (log intensity, higher = more binding, comparable within an allelic series); with SIX6 [7], 11.2 upbm affinity estimate (log intensity, higher = more binding, comparable within an allelic series); in the assay with SIX6 [9], 11.1 upbm affinity estimate (log intensity, higher = more binding, comparable within an allelic series); in the assay with SIX6 [10], 10.9 upbm affinity estimate (log intensity, higher = more binding, comparable within an allelic series).
For ATATCACG, the binding signal with SIX6 [1] is 11.1 upbm affinity estimate (log intensity, higher = more binding, comparable within an allelic series); with SIX6 [5], 11.1 upbm affinity estimate (log intensity, higher = more binding, comparable within an allelic series); in the assay with SIX6 [9], 11 upbm affinity estimate (log intensity, higher = more binding, comparable within an allelic series); with SIX6 [4] it was 10.9 upbm affinity estimate (log intensity, higher = more binding, comparable within an allelic series).
Turning to AAGTATCT, the binding signal in the assay with SIX6 [1] was 10.5 upbm affinity estimate (log intensity, higher = more binding, comparable within an allelic series); in the assay with SIX6 [5], 10.4 upbm affinity estimate (log intensity, higher = more binding, comparable within an allelic series); with SIX6 [2] it was 10.2 upbm affinity estimate (log intensity, higher = more binding, comparable within an allelic series); in the assay with SIX6 [6], 10.4 upbm affinity estimate (log intensity, higher = more binding, comparable within an allelic series); in the assay with SIX6 [3], 9.98 upbm affinity estimate (log intensity, higher = more binding, comparable within an allelic series); with SIX6 [7], 10.4 upbm affinity estimate (log intensity, higher = more binding, comparable within an allelic series). Moreover, the binding signal was 10.6 upbm affinity estimate (log intensity, higher = more binding, comparable within an allelic series) with SIX6 [8]; 10.4 upbm affinity estimate (log intensity, higher = more binding, comparable within an allelic series) in the assay with SIX6 [9]; 10.3 upbm affinity estimate (log intensity, higher = more binding, comparable within an allelic series) in the assay with SIX6 [10]; 10.3 upbm affinity estimate (log intensity, higher = more binding, comparable within an allelic series) in the assay with SIX6 [11]; 10.3 upbm affinity estimate (log intensity, higher = more binding, comparable within an allelic series) in the assay with SIX6 [4].
As for CTGATATC, the binding signal in the assay with SIX6 [1] is 11.1 upbm affinity estimate (log intensity, higher = more binding, comparable within an allelic series); with SIX6 [5], 11 upbm affinity estimate (log intensity, higher = more binding, comparable within an allelic series); with SIX6 [6] it was 10.9 upbm affinity estimate (log intensity, higher = more binding, comparable within an allelic series); in the assay with SIX6 [9], 11 upbm affinity estimate (log intensity, higher = more binding, comparable within an allelic series); with SIX6 [10], 10.9 upbm affinity estimate (log intensity, higher = more binding, comparable within an allelic series); in the assay with SIX6 [4], 10.9 upbm affinity estimate (log intensity, higher = more binding, comparable within an allelic series).
ATATCACC: the binding signal was 11.2 upbm affinity estimate (log intensity, higher = more binding, comparable within an allelic series) in the assay with SIX6 [1]; 11.1 upbm affinity estimate (log intensity, higher = more binding, comparable within an allelic series) with SIX6 [5]; 11.2 upbm affinity estimate (log intensity, higher = more binding, comparable within an allelic series) in the assay with SIX6 [7]; 11.1 upbm affinity estimate (log intensity, higher = more binding, comparable within an allelic series) with SIX6 [9]; 10.9 upbm affinity estimate (log intensity, higher = more binding, comparable within an allelic series) with SIX6 [10]; 10.9 upbm affinity estimate (log intensity, higher = more binding, comparable within an allelic series) with SIX6 [4].
As to ACGGATCC, the binding signal with SIX6 [1] was 10.2 upbm affinity estimate (log intensity, higher = more binding, comparable within an allelic series); with SIX6 [13], 9.67 upbm affinity estimate (log intensity, higher = more binding, comparable within an allelic series); with SIX6 [5], 10.1 upbm affinity estimate (log intensity, higher = more binding, comparable within an allelic series); in the assay with SIX6 [12], 9.26 upbm affinity estimate (log intensity, higher = more binding, comparable within an allelic series); in the assay with SIX6 [8] it was 10.5 upbm affinity estimate (log intensity, higher = more binding, comparable within an allelic series); in the assay with SIX6 [10], 10 upbm affinity estimate (log intensity, higher = more binding, comparable within an allelic series). Also, the binding signal with SIX6 [11] was 10.2 upbm affinity estimate (log intensity, higher = more binding, comparable within an allelic series).
Regarding GATCTTCA, the binding signal was 10.3 upbm affinity estimate (log intensity, higher = more binding, comparable within an allelic series) with SIX6 [1]; 10.3 upbm affinity estimate (log intensity, higher = more binding, comparable within an allelic series) with SIX6 [5]; 9.68 upbm affinity estimate (log intensity, higher = more binding, comparable within an allelic series) in the assay with SIX6 [12]; 10.3 upbm affinity estimate (log intensity, higher = more binding, comparable within an allelic series) with SIX6 [7]; 10.4 upbm affinity estimate (log intensity, higher = more binding, comparable within an allelic series) with SIX6 [8]; 10.2 upbm affinity estimate (log intensity, higher = more binding, comparable within an allelic series) with SIX6 [10]. In addition, the binding signal with SIX6 [11] was 10.3 upbm affinity estimate (log intensity, higher = more binding, comparable within an allelic series).
For the sequence AGAATATC, the binding signal with SIX6 [1] was 10.5 upbm affinity estimate (log intensity, higher = more binding, comparable within an allelic series); with SIX6 [5], 10.3 upbm affinity estimate (log intensity, higher = more binding, comparable within an allelic series); with SIX6 [12] it was 9.77 upbm affinity estimate (log intensity, higher = more binding, comparable within an allelic series); in the assay with SIX6 [2], 10.4 upbm affinity estimate (log intensity, higher = more binding, comparable within an allelic series); with SIX6 [6], 10.5 upbm affinity estimate (log intensity, higher = more binding, comparable within an allelic series); in the assay with SIX6 [3], 9.98 upbm affinity estimate (log intensity, higher = more binding, comparable within an allelic series). Moreover, the binding signal with SIX6 [7] was 10.5 upbm affinity estimate (log intensity, higher = more binding, comparable within an allelic series); in the assay with SIX6 [8], 10.5 upbm affinity estimate (log intensity, higher = more binding, comparable within an allelic series); with SIX6 [9] it was 10.4 upbm affinity estimate (log intensity, higher = more binding, comparable within an allelic series); with SIX6 [10], 10.3 upbm affinity estimate (log intensity, higher = more binding, comparable within an allelic series); with SIX6 [11] it was 10.3 upbm affinity estimate (log intensity, higher = more binding, comparable within an allelic series); in the assay with SIX6 [4], 10.3 upbm affinity estimate (log intensity, higher = more binding, comparable within an allelic series).
Regarding AAGTGATA, the binding signal in the assay with SIX6 [1] was 11.2 upbm affinity estimate (log intensity, higher = more binding, comparable within an allelic series); in the assay with SIX6 [5] it was 11.1 upbm affinity estimate (log intensity, higher = more binding, comparable within an allelic series); with SIX6 [6], 11 upbm affinity estimate (log intensity, higher = more binding, comparable within an allelic series); with SIX6 [7] it was 11.1 upbm affinity estimate (log intensity, higher = more binding, comparable within an allelic series); with SIX6 [9], 11.1 upbm affinity estimate (log intensity, higher = more binding, comparable within an allelic series); with SIX6 [10], 10.9 upbm affinity estimate (log intensity, higher = more binding, comparable within an allelic series). Also, the binding signal with SIX6 [4] was 11 upbm affinity estimate (log intensity, higher = more binding, comparable within an allelic series).
AGGTGTCA: the binding signal was 10.4 upbm affinity estimate (log intensity, higher = more binding, comparable within an allelic series) with SIX6 [1]; 9.88 upbm affinity estimate (log intensity, higher = more binding, comparable within an allelic series) with SIX6 [2]; 11.2 upbm affinity estimate (log intensity, higher = more binding, comparable within an allelic series) with SIX6 [7]; 11.1 upbm affinity estimate (log intensity, higher = more binding, comparable within an allelic series) in the assay with SIX6 [8]; 11.2 upbm affinity estimate (log intensity, higher = more binding, comparable within an allelic series) in the assay with SIX6 [9].
